Experimental data: PubChem BioAssay (Tox21)
Where “and” joins values, the source holds several entries; their conditions need not be identical. Identical values can stand only once. Inconclusive results are not listed. Entries that show only a call come without a potency. Where a structure was tested more than once in an assay, its records may differ in their call. Calls of active or inactive are those of the source. Unless noted, calls follow the shape of the dose curve; as a rule, active = well fitted curve in the direction sought with a large enough effect in the repeat runs; inconclusive = weak or mixed curves; inactive = no such curve, though single readings can be large; an effect the other way counts as inactive or inconclusive.

Legend:
[1] = target: Thyrotropin-releasing hormone receptor (Homo sapiens) (UniProt P34981); test: qHTS assay to identify small molecule agonists of the thyrotropin-releasing hormone receptor (TRHR) signaling pathway (AID 1346891; calls by dose curve; also: potency is read from the fitted curve at half-maximal effect;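 as to activation: HEK293 cells expressing TRHR with calcium dye readout; series mostly up to about 58 µM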)
Summary of the method: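 Cells: TRHR-Hek293, seeded and incubated 18 h. Dye loading: 2 h at 37 °C. Compound added from DMSO stock by pin tool. Read-out: kinetic calcium fluorescence over 3 min.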

[2] = Human pregnane X receptor (PXR) small molecule agonists, qHTS cell viability counter screen (AID 1346977); also: nearly all actives have a fitted effect of over 50% in size; also: potency is read from the fitted curve at half-maximal effect
Summary of the method: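 Cytotoxicity counter screen run in the same wells as the PXR luciferase assay, using PXR-Luc HepG2 cells in charcoal-stripped serum medium. Viability: CellTiter-Fluor fluorescence after 24hr compound treatment.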

[3] = Caspase-3/7 induction in HepG2 cells by small molecules, qHTS assay (AID 1346978); also: nearly all actives have a fitted effect of over 15% in size; also: potency is read from the fitted curve at half-maximal effect
Summary of the method: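 Wild-type HepG2 cells (2,000/well) were settled 5 h at 37 C, 5% CO2, then exposed to compounds in DMSO for 17 h. Caspase-3/7 activity was read by luminescence 30 min after adding Caspase-Glo 3/7 reagent at room temperature.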

[4] = Caspase-3/7 induction in CHO-K1 cells by small molecules, qHTS cell viability counter screen (AID 1346979); also: nearly all actives have a fitted effect of over 35% in size; also: potency is read from the fitted curve at half-maximal effect
Summary of the method: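 Cytotoxicity counter screen run in parallel with the caspase-3/7 assay: CHO-K1 cells, 16hr compound treatment at 37C, then CellTiter-Fluor for 1hr before fluorescence reading.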

[5] = Caspase-3/7 induction in CHO-K1 cells by small molecules, qHTS assay (AID 1346980); also: nearly all actives have a fitted effect of over 15% in size
Summary of the method: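 Wild-type cells were seeded at 1,500 per well and settled 5 hr at 37 C, 5% CO2, then exposed to DMSO-dissolved compounds for 17 hr. Caspase-Glo 3/7 reagent was added, and luminescence was read after 30min at room temperature.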

[6] = Caspase-3/7 induction in HepG2 cells by small molecules, qHTS cell viability counter screen (AID 1346981); also: nearly all actives have a fitted effect of over 30% in size; also: potency is read from the fitted curve at half-maximal effect
Summary of the method: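 In this quantitative HTS counter screen, compounds delivered in DMSO were left on unmodified HepG2 cells for 16 hr at 37 C. Viability was then determined fluorometrically with CellTiter-Fluor, in parallel with caspase-3/7 induction in the same wells.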

[7] = target: Nuclear receptor subfamily 1 group I member 2 (Homo sapiens) (UniProt O75469); test: Human pregnane X receptor (PXR) small molecule agonists, qHTS assay (AID 1346982); also: nearly all actives have a fitted effect of over 35% in size; also: potency is read from the fitted curve at half-maximal effect
Summary of the method: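 Reporter HepG2 cells expressing PXR-Luc are cultured in charcoal-stripped FBS (5%), treated with compounds for 24 hr at 37 C, and assayed by ONE-Glo luminescence after 30 min at room temperature.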

[8] = target: Nuclear receptor subfamily 1 group I member 2 (Rattus norvegicus) (UniProt Q9R1A7); test: Rat pregnane X receptor (rPXR) activation by small molecules, qHTS assay (AID 1346983); details: rPXR luciferase reporter cells, One-Glo luminescence, 24 h; max activation: stronger effect = higher value; also: nearly all actives have a fitted effect of over 20% in size; also: potency is read from the fitted curve at half-maximal effect
Summary of the method: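 Cell-based rPXR luciferase reporter assay, 2,000 cells per well, rested 5hr at 37 C before compound addition in DMSO, then 24 hr at 37 C. One-Glo reagent was added and luminescence read after 30 min at room temperature.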

[9] = target: Nuclear receptor subfamily 1 group I member 2 (Homo sapiens) (UniProt O75469); test: CYP3A4 induction through human pregnane X receptor (PXR) by small molecules, qHTS assay (AID 1346984); also: nearly all actives have a fitted effect of over 40% in size
Summary of the method: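 Induction measured in HepG2-based DPX-2 cells co-expressing human PXR and a CYP3A4 promoter-driven luciferase. After a 24-hour compound exposure, cells received CYP3A4 luciferin substrate at 3uM final for 3 hours, and light output was then recorded.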

[10] = target: Nuclear receptor subfamily 1 group I member 2 (Homo sapiens) (UniProt O75469); test: Human pregnane X receptor (PXR) activation by small molecules, qHTS assay (AID 1346985); also: nearly all actives have a fitted effect of over 40% in size
Summary of the method: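 DPX-2 cells (HepG2 co-transfected with a PXR response element and a CYP3A4-promoter luciferase construct) were seeded at 2,000 per well, rested 5 hr at 37C, then exposed to DMSO-dissolved compounds for 24 hr. Activation was read as luciferase luminescence.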

Nuclear receptor subfamily 1 group I member 2 (Rattus norvegicus), sequence (Q9R1A7 whole entry, looked up): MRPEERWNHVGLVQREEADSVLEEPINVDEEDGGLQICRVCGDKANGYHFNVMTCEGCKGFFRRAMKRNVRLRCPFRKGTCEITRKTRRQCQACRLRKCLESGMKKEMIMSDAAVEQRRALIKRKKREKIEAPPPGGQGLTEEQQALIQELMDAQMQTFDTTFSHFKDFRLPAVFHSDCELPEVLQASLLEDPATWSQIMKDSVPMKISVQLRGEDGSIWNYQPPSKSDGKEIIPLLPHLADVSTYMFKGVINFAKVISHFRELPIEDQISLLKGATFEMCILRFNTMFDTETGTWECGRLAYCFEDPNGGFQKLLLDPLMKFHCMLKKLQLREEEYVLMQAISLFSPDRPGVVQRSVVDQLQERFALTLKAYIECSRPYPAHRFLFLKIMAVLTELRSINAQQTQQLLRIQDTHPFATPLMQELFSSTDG
Thyrotropin-releasing hormone receptor (Homo sapiens), sequence (P34981 whole entry, looked up): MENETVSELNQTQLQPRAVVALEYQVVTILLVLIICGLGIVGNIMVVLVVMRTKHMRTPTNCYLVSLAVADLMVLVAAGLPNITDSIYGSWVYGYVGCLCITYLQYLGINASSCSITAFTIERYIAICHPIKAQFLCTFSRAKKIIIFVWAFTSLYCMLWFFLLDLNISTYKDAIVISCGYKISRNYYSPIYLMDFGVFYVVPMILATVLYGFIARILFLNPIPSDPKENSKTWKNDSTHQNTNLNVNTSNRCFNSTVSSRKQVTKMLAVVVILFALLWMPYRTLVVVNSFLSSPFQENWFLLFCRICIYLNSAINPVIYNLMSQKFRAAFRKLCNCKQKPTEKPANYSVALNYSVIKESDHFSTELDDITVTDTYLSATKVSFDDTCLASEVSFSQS
Nuclear receptor subfamily 1 group I member 2 (Homo sapiens), sequence (O75469 whole entry, looked up): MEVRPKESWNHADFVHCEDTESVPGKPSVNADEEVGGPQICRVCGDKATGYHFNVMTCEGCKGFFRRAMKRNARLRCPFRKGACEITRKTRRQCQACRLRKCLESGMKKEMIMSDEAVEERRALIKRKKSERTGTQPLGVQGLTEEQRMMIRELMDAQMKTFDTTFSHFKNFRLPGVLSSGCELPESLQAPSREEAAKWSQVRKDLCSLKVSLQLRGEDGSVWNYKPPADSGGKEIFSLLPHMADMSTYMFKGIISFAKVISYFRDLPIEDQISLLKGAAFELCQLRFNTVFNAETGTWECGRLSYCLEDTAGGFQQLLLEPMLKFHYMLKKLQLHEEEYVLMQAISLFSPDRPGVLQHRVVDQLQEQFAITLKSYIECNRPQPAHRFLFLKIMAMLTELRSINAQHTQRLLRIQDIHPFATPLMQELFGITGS

Row | Structure (SMILES) | Potency [1] | Potency [2] | Potency [3] | Potency [4] | Potency [5] | Potency [6] | Potency [7] | Potency [8] | outcome [9] | max activation [8] | outcome [10]
1 | C=C(C)C(=O)OCCCCCCCCCCCC | inactive | inactive | inactive | inactive | inactive | inactive | – | – | – | – | –
2 | CC1=CC[C@H]2C[C@@H]1C2(C)C | inactive | inactive | inactive | inactive | inactive | inactive | inactive | – | – | – | –
3 | CC#C[C@]1(O)CC[C@H]2[C@@H]3CCC4=CC(=O)CCC4=C3[C@@H](c3ccc(N(C)C)cc3)C[C@@]21C | inactive | inactive | inactive | 30.6 µM (active) | inactive | 30.6 µM (active) | 48.6 µM (active) and 23.7 µM (active) | 10 µM (active) | inactive | – | –
4 | Clc1ccc(Cl)c(Cl)c1Cl | inactive | inactive | inactive | inactive | inactive | inactive | – | – | – | – | –
5 | O=C(c1ccc(O)cc1)c1ccc(O)cc1O | inactive | inactive | inactive | inactive | inactive | inactive | – | – | – | – | –
6 | CC(C)NCC(O)COc1cccc2ccccc12 (stereo not drawn) | inactive and 43.7 µM (active) | 39.8 µM (active) | inactive | inactive | inactive | inactive | – | – | – | – | –
7 | CN(C)c1cccc(O)c1 | inactive | inactive | inactive | inactive | inactive | inactive | 49.3 µM (active) and 54.5 µM (active) | – | – | – | –
8 | CCCCCCCCC | inactive | inactive | inactive | inactive | inactive | inactive | inactive | – | – | – | –
9 | CCCCC(CC)COC(C)=O (stereo not drawn) | inactive | inactive | inactive | inactive | inactive | inactive | inactive | – | – | – | –
10 | CCCCNC(N)=O | inactive | inactive | inactive | inactive | inactive | inactive | – | – | – | – | –
11 | C[C@@H]1O[C@@H](OC[C@H]2O[C@@H](Oc3c(-c4ccc(O)c(O)c4)oc4cc(O)cc(O)c4c3=O)[C@H](O)[C@@H](O)[C@@H]2O)[C@H](O)[C@H](O)[C@H]1O | inactive | inactive | inactive | inactive | inactive | inactive | inactive | – | inactive | -1.22% (inactive) | inactive
12 | Oc1ccc2ccccc2c1N=Nc1ccccc1 | inactive | 27.3 µM (active) and 30.6 µM (active) | inactive | 48.5 µM (active) and 27.3 µM (active) | inactive | 48.5 µM (active) and 27.3 µM (active) | 43.2 µM (active) and 21.7 µM (active) | – | – | – | –
13 | O=C(c1cc(O)c(O)c(O)c1)c1ccc(O)c(O)c1O | – | 39.8 µM (active) and 61.1 µM (active) | inactive | 48.4 µM (active) and 54.5 µM (active) and 29.8 µM (active) | inactive | 54.3 µM (active) and 30.6 µM (active) | – | – | – | – | –
14 | Cc1ccc(C)c(C)c1 | – | inactive | inactive | inactive | inactive | inactive | – | – | – | – | –
15 | CCCCCCC(C)(C)S | – | inactive | inactive | inactive | inactive | inactive | – | – | – | – | –
16 | CCCCCCCCCCCCOCC1CO1 (stereo not drawn) | – | inactive | inactive | inactive | inactive | inactive | – | – | – | – | –
17 | COCC(C)O (stereo not drawn) | – | inactive | inactive | inactive | inactive | inactive | – | – | – | – | –
18 | CCCCCCCCCC(=O)O | – | inactive | inactive | inactive | inactive | inactive | – | – | – | – | –
19 | O=[N+]([O-])c1cccc(Cl)c1 | – | inactive | inactive | inactive | inactive | inactive | inactive | – | – | – | –
20 | OCCOCCOCCOCCO | – | inactive | inactive | inactive | inactive | inactive | inactive | – | – | – | –
21 | CC(C)n1c(/C=C/[C@@H](O)C[C@@H](O)CC(=O)O)c(-c2ccc(F)cc2)c2ccccc21 | inactive | inactive | 12.2 µM (active) | inactive | inactive | inactive | – | 12.6 µM (active) | – | – | –
22 | CC1CC(OC(=O)c2ccccc2O)CC(C)(C)C1 (stereo not drawn) | inactive | inactive | inactive | inactive | inactive | inactive | inactive | – | inactive | -1.96% (inactive) | inactive
23 | CCCCCCOC(C)=O | – | inactive | inactive | inactive | inactive | inactive | inactive | – | – | – | –
24 | Cc1ccc(C(=O)O)o1 | – | inactive | inactive | inactive | inactive | inactive | – | – | – | – | –
25 | CC(=O)Nc1ccc(C(=O)O)cc1 | inactive | inactive | inactive | inactive | inactive | inactive | – | – | inactive | -3.56% (inactive) | inactive
26 | O=[N+]([O-])c1cc(N(CCO)CCO)ccc1NCCO | – | 30.6 µM (active) | inactive | 27.3 µM (active) and 30.6 µM (active) | inactive | 30.6 µM (active) and 48.6 µM (active) | – | – | – | – | –
27 | O=C1CCCCC1 | – | inactive | inactive | inactive | inactive | inactive | – | – | – | – | –
28 | CCCCCCCCCCC=CC1CC(=O)OC1=O (stereo not drawn) | – | inactive | inactive | inactive | inactive | inactive | – | – | – | – | –
